Many of the other results were omitted from the sample, so hits are more common in it than they were.
TTR transcr act – activators of transthyretin transcription; AID 1117267; 1.3% of 92,000 active; SH-SY5Y TTR promoter Gaussia luciferase, luminescence; 100% = recombinant luciferase protein wells; activation, % at 16.7 µM;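 active = activation above the mean of all tested compounds plus 3 SD, cut at about 9.5% in these data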;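 also: cells exposed to compounds for one day before reading; 0% = median of all test compound wells on the plate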
TTR inh HuH7 – decreases TTR transcription in HuH7 cells in activator counter-screen. shares compounds with TTR transcr act. HuH7 TTR promoter-Gaussia luciferase reporter, luminescence. inhibition, % at 16.7 µM. 4% of 1,100 active. AID 1117279;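 active = average inhibition above the solvent-only control wells' mean plus 3 SD, cut at about 15% in these data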;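 also: 0% = cells with DMSO only and 100% = cells with inhibitor control FD; inhibitors lower well luminescence so higher value means more inhibition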
TTR up confirm – confirmation of human transthyretin transcription activators. shares compounds with TTR transcr act. SHSY5Y TTR promoter Gaussia luciferase, luminescence; 100% = purified Lucia enzyme wells, no cells. 1,100 tested, under 10 active. activation, % at 16.7 µM;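 active = mean activation above a set limit taken from the earlier primary screen, cut at about 11% in these data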;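 also: 0% = DMSO-treated cells and 100% = recombinant Lucia luciferase without cells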
An asterisk follows results filed as active.

SMILES | TTR transcr act | others
O=C1CCC[C@H]2C[C@H](NCc3ccc(Cl)c(Cl)c3)CC[C@]23CCCN13 | -1
COc1ccc(C(=O)N2CCN(C(=O)C3COc4ccccc4O3)CC2)cc1 (stereo not drawn) | 0
COC(=O)[C@]12C[C@H](CC(=O)NCC34CC5CC(CC(C5)C3)C4)C(=O)N(CCc3ccc(OC)c(OC)c3)C1=C[C@H](C(C)C)O[C@@H]2C1CC1 | 4
Cn1nc(C(=O)N2CCc3ccccc32)c2ccccc2c1=O | -1
Oc1ccc(/C=N/NC(=S)Nc2cccnc2)cc1O | -2
COC(=O)[C@]12C[C@H](CC(=O)NCc3cccc(C(F)(F)F)c3)C(=O)N(CCc3ccc(OC)c(OC)c3)C1=C[C@H](C1CCCC1)O[C@@H]2C | 0
COC(=O)[C@H](CCSC)NC(=O)NCCc1ccc(F)cc1 | 1
O=S1(=O)c2ccc(N3CCC[C@@H]3CO)cc2OCCCN1C1CC1 | 4
O=C(Nc1ccccc1)Nc1nc2ncccn2c1-c1ccc(C(F)(F)F)cc1 | -2
Cc1ccc(NS(=O)(=O)c2ccc(C(=O)NCCN3CCOCC3)cc2)cc1 | 15* | TTR inh HuH7=-10;TTR up confirm=1
CCOC(=O)[C@]12CCCC=C1N(CCCOC)C(=O)[C@@H]2CC(=O)N1CCCC1 | 3
CCC(C)Sc1ccc([C@H]2N[C@@](CC(C)C)(C(=O)OC)[C@H]3C(=O)N(CC)C(=O)[C@@H]23)cc1 (stereo partly drawn) | 3
COC(C)(C)[C@H](O)COc1c2ccoc2cc2oc(=O)ccc12 | 13* | TTR inh HuH7=-21;TTR up confirm=0
CC(C)(C)OC(=O)n1ccc2ccc(-c3ccc4cc[nH]c4c3)cc21 | -1
O=C(Nc1ccc2oc(-c3ccncc3)nc2c1)c1ccc2c(c1)OCCO2 | -1
O=C(N[C@@H](Cc1ccccc1)C(=O)N1CCC2CCN(S(=O)(=O)c3ccccc3)CC21)[C@@H]1CCCN1 (stereo partly drawn) | 0
CCOc1ccc(NC(=O)CN2CCN(CC(=O)Nc3ccccc3OC)CC2)cc1 | -2
C[C@H](CO)N1C[C@H](C)[C@H](CN(C)C(=O)c2ccncc2)OCc2cnnn2CCCC1=O | 18* | TTR inh HuH7=-8;TTR up confirm=0
CCOC(=O)Nc1nc(-c2ccccc2)c(C(=O)c2ccc(Cl)cc2)s1 | 11* | TTR inh HuH7=23*;TTR up confirm=0
O=C(NNC(=O)c1cc(F)c(F)cc1Cl)c1ccc(NS(=O)(=O)c2cccs2)cc1 | 1
CCOC(=O)[C@H]1[C@H]2COc3ccc(C)cc3[C@@H]2N2C(=O)c3cc(OC)c(OC)cc3NC(=O)[C@@]12C | 1
CC(=O)OCCC(CC(C)C)NC(=O)[C@H](CC(C)C)NC(=O)OCc1ccccc1 (stereo partly drawn) | -1
O=C(NCc1ccccn1)[C@@H]1CCCN1C(=O)[C@@H]1CCCN1C(=O)c1cccs1 | 3
CC1(c2nnnn2Cc2ccccc2)CN(S(C)(=O)=O)CC(=O)N1Cc1cccs1 (stereo not drawn) | -1
COC(=O)c1ccc(CN2C(=O)c3ccccc3C2=O)o1 | 0
SMILES | TTR transcr act | others
Cc1nnc(SCC(=O)NC23CC4CC(CC(C4)C2)C3)s1 | 2
CC(NC(=O)CSc1cccc(C(F)(F)F)c1)c1ccccc1 (stereo not drawn) | -1
O=C(CC1CC2CCC1C2)NCc1cccs1 (stereo not drawn) | 18* | TTR inh HuH7=-10;TTR up confirm=1
Cc1ccc(CN(C)C[C@H]2OCc3cnnn3CCCC(=O)N([C@H](C)CO)C[C@@H]2C)cc1 | 2
CC(C)(O)C#Cc1ccc(C(=O)NCCc2ccc(S(N)(=O)=O)cc2)cc1 | -1
O=C(OCC#CCSc1nnc(-c2cccc3ccccc23)o1)c1cc(F)c(F)c(F)c1 | -2
Cc1ccc(C)c(OCC(=O)O/N=C(\N)c2cccnc2)c1 | 1
O=C(CCN1CCCCC1)NCNC(=O)CCN1CCCCC1 | -1
Cc1ccc(C#N)c(SCCN2CCCCC2)n1 | -1
CC(C)CNC(=S)NC(=O)c1csc([N+](=O)[O-])c1 | -2
COc1ccc(OC)c(/C=C2\SC(=S)N(C(C(=O)O)c3ccccc3)C2=O)c1 (stereo not drawn) | 16* | TTR inh HuH7=11;TTR up confirm=-1
Cn1c(NC(=O)C2CC2)cc(=O)n(C)c1=O | 9.9* | TTR inh HuH7=-7;TTR up confirm=0
CNC(=O)CCc1nc(-c2ccc(C(C)C)cc2)no1 | 0
CC(C)CC(c1nnnn1C1CCCCC1)N1CCN(c2ncccn2)CC1 (stereo not drawn) | -1
COc1ccc(OC)c(NC(=O)CSCC(=O)O)c1 | 23*
O=C(CCNC(=O)c1ccccc1)Nc1ccc(F)c(Cl)c1 | 3
CSc1ccccc1C(=O)Nc1cccc(N(C)S(C)(=O)=O)c1 | 0
CC(C)C[C@H](NC1(C(=O)NCCc2c[nH]c3ccccc23)CCC1)C(=O)NCCCc1ccccc1 | -2
COC(=O)[C@]12C[C@H](CC(=O)NCCCCc3ccccc3)C(=O)N(Cc3ccc(Cl)cc3Cl)C1=C[C@H](C(C)C)O[C@@H]2C1CC1 | 2
